# Reference: PubChem BioAssay AID485297 (National Center for Advancing Translational Sciences (NCATS), 2010)
# Among all 320,000 compounds or so, about 9,100 (2.8%) were called active. Not shown: some 3% with an inconclusive outcome. The list comes from a sample in which actives are over-represented; it also holds similar structures and randomly drawn compounds. Values without a mark were called inactive. Calls follow the shape of the dose curve; as a rule, active = well fitted activation curve with a large enough effect; inconclusive = small, poorly fitted or top-dose-only effect; inactive = no such curve, though single readings can be large or run the other way.
# Experiment: qHTS Assay for Rab9 Promoter Activators; also: nearly all actives have a fitted effect of over 60% in size; as to activation, negative = inhibition: % of control where 0% means no effect
# Conditions: Huh7 Rab9 promoter-luciferase reporter, luminescence, 24 h; series mostly up to 9.22 µM; activation, negative = inhibition: at the top concentration
# In short: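 Cell-based reporter: Huh7 stable for Rab9 promoter-driven luciferase, plated in reduced-serum medium with 10% FBS at 1500 cells/well, compound-treated 24 h at 37 °C, luminescence read after 10 min reagent.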
# Potency is read from the fitted curve at half-maximal effect.
Structure (SMILES),"activation, negative = inhibition [%]",Potency
O=S(=O)(c1ccc(Cl)cc1)c1nc(-c2ccccc2F)oc1NCCN1CCOCC1,-5.06,–
Cc1cccc(-n2cnc(C(=O)NNC(=S)Nc3ccccc3)c2)n1,2.6,–
COc1ccc(C2/C(=C(/O)c3ccccc3)C(=O)C(=O)N2C)c(OC)c1 (centres undefined),-1.85,–
O=C(CCc1ccccc1Cl)Nc1ccc(S(=O)(=O)Nc2nccs2)cc1,-4.37,–
O=C(CNC(=O)c1cccs1)N/N=C/c1cccc(Br)c1,3.62,–
CCOC(=O)c1ccc(-c2ccc(C(=O)Nc3cccnc3)o2)cc1,–,2240 nM (active)
C=CCSc1nnc(NC(=O)c2ccc(NC(C)=O)cc2)s1,19.7,–
CCCCN(C(=O)c1ccc2ccccc2c1)c1c(N)n(CCCC)c(=O)[nH]c1=O,-2.5,–
Cc1ccc(C(=O)OCC(=O)NCc2cc(C)c(O)c(C)c2)cc1S(=O)(=O)N1CCCCC1,-8.65,–
O=C(Cn1c(-c2cncs2)nc2ccccc21)NC1CCCC1,-3.47,–
COc1ccc(-c2nnc(SC(C)C(=O)NC3CC3)o2)cc1 (centres undefined),3.52,–
CCOC(=O)c1ccc(NC(=O)Cc2cccs2)cc1,–,4470 nM (active)
CC(C)(C)OC(=O)Nc1ccc([C@@H](NC(=O)OC(C)(C)C)C(=O)OC(C)(C)C)cc1,0.239,–
CCc1cc(C(=O)Nc2nnc(C3CC3)s2)sc1C,26.1,–
COc1cccc(/C=C/C(=O)OCC(=O)N2CCN(c3ccccc3)CC2)c1,-8.64,–
Cc1csc(SCC(=O)N(c2ccccc2)C(C)C)n1,-4.73,–
COc1ccc(/C=N/Nc2nc(-c3ccc(C)cc3)c(C#N)c(=O)[nH]2)cc1,4.07,–
N#C/C(=C(/O)COC(=O)COc1ccc(Cl)cc1)c1nc2ccccc2[nH]1,-0.0556,–
C=CCNc1nc(Nc2ccc(Cl)cc2)nc(OC)n1,14.8,–
COc1ccc(CNC(=O)COC(=O)CCS(=O)(=O)c2ccc(C)cc2)cc1OC,-2.72,–
COC(=O)c1ccc(NCC(=O)c2ccccc2)cc1,–,1780 nM (active)
CN(C)CCCN(C(=O)c1ccc(S(=O)(=O)N2CCCCCC2)cc1)c1nc2ccc(Br)cc2s1,-1.22,–
COC(=O)c1cc2c(N)c(C(=O)c3ccc(Cl)cc3)sc2nc1C(OC)OC,-6.44,–
Cc1ccc(C)c(NC(=O)C(c2ccccc2)N2CCN(CC(=O)NC3CC3)CC2)c1 (centres undefined),-2.84,–
CC1CC1C(=O)OCC(=O)Nc1cccc(F)c1 (centres undefined),1.62,–
CN(C)S(=O)(=O)c1cccc(NC(=S)N/N=C/C(=O)c2ccccc2)c1,-3.18,–
CCN(CC(=O)Nc1c(F)cccc1F)C(=O)c1cnc(C)cn1,0.956,–

Structure (SMILES),"activation, negative = inhibition [%]",Potency
Cc1ccc(Nc2nnc(SCC(=O)c3cc4ccccc4o3)s2)cc1C,4.96,–
O=C(Nc1ccccc1N1CCOCC1)c1ccncc1,-3.82,–
O=C(Nc1ccc(C(F)(F)F)cc1)c1cccc(-n2cnnn2)c1,0.871,–
CN(C)CCCN(C(=O)c1ccc(S(=O)(=O)N2CCCCCC2)cc1)c1nc2cc3c(cc2s1)OCCO3,0.137,–
CN1CCN(S(=O)(=O)c2cccc(C(=O)Nc3cccc(S(N)(=O)=O)c3)c2)CC1,-8.11,–
O=C(/C=C/c1ccc(N2CCOCC2)cc1)c1ccccc1,–,4470 nM (active)
COc1cc2ccccc2cc1C(=O)Nc1nc(C)c(C(C)=O)s1,–,3980 nM (active)
COc1cc2c(cc1OC)CN(C(C)C(=O)Nc1cccc(S(=O)(=O)N3CCOCC3)c1)CC2 (centres undefined),-1.59,–
CC(OC(=O)Cc1ccc(F)cc1)C(=O)N1CCc2ccccc21 (centres undefined),1.57,–
O=C(Nc1cccc(F)c1)NC1CCCCCCC1,–,3550 nM (active)
COc1cc(C(=O)Nc2ncccc2C)ccc1OCC(=O)N1CCOCC1,2.4,–
CN(C)c1ccc(-c2nnc(-c3cccnc3)o2)cc1,–,1580 nM (active)
CCN(CC)CCN1C(=O)C(=O)/C(=C(/O)c2cnn(-c3ccccc3)c2C)C1c1cccs1 (centres undefined),–,2510 nM (active)
CN1CCN(c2ccc(NC(=O)c3ccc4c(c3)OCCO4)cc2Cl)CC1,–,2000 nM (active)
NC(=O)CSc1nnc(NC(=O)c2ccc(Br)o2)s1,15.8,–
CCCOC(=O)Nc1ccccc1C(N)=O,5.54,–
COc1ccc(-n2nnnc2-c2nc3ccccc3s2)cc1,–,2820 nM (active)
CCCCN1Cc2c(nc3cc(-c4ccccc4)[nH]n3c2=O)C1=O,-6.04,–
COc1ccc(S(=O)(=O)N2CCN(C(C)C(=O)Nc3ccc(C(C)C)cc3)CC2)cc1 (centres undefined),1.47,–
CN(CCN1CCOCC1)Cc1nc(-c2ccc3c(c2)OCO3)no1,2.86,–
Cc1nnc(C)n1/N=C/c1ccc(C(C)C)cc1,0.524,–
CCOC(=O)c1ccc(NC(=O)CNC(=O)c2ccco2)cc1,-2.6,–
O=[N+]([O-])c1cc(S(=O)(=O)NCCc2ccccn2)ccc1Cl,1.61,–
Cc1c(C(=O)Nc2ccccc2)sc2nc3n(c(=O)c12)CCCCC3,–,2510 nM (active)
O=C(c1cc(-c2ccc(O)cc2)on1)N1CCOCC1,–,1120 nM (active)
CC(C)CNS(=O)(=O)c1ccc(C(=O)Nc2ccc3c(c2)OCO3)cc1,-4.4,–
O=C(Nc1ccccc1N1CCN(C(=O)c2ccccc2)CC1)c1ccc2c(c1)OCO2,-7.83,–
